Screening results as filed in PubChem BioAssay.
KCNQ2 enhance = enhances the rat KCNQ2 potassium channel | B-score at 10 µM | O88943 | CHO-K1 KCNQ2, FluxOR thallium flux fluorescence; hits give high values | AID 2239 | actives 0.54% (n = 310,000);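 active = fluorescence ratio B-score at least 3 SD of library B-scores, with initial fluorescence B-score within 3 of them, cut at about 5.3 in these data; same plate scores as AID 2156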;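 note: B-score of peak minus minimum over baseline fluorescence ratio after K+ and Tl+ stimulus; positive B-score means potentiation of KCNQ2 with more thallium influx and brighter signal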
Target sequence (O88943 whole entry, looked up): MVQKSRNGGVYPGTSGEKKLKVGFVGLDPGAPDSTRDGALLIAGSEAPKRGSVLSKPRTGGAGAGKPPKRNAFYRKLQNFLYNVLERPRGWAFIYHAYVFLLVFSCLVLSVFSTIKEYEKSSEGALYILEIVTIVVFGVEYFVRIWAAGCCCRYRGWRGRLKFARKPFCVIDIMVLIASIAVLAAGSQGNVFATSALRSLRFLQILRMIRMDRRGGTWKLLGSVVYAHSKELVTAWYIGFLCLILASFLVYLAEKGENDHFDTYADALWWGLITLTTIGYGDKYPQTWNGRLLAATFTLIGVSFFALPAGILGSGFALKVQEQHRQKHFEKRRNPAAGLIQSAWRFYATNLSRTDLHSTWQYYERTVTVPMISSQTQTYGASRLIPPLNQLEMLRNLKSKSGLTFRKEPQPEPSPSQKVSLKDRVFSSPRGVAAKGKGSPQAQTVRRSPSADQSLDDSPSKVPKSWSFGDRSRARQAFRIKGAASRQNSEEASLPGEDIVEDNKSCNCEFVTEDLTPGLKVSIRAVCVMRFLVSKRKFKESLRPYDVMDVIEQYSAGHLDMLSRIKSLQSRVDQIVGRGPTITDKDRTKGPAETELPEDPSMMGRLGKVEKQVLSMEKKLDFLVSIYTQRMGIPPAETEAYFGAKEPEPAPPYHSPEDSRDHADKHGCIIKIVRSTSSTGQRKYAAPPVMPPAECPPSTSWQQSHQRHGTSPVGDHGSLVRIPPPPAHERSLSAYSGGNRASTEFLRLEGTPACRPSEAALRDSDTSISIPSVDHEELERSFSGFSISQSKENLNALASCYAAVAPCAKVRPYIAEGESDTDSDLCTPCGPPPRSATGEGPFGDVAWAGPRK
KCNQ2 inh = KCNQ2 (rat) channel inhibition. B-score at 10 µM. O88943. actives 1.1% (n = 310,000). CHO-K1 KCNQ2, FluxOR thallium flux, 20 min; hits give low values;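 active = fluorescence ratio B-score at most minus 3 library SDs, with starting brightness B-score within 2 library SDs, cut at about -5.5 in these data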
Large screens that a line does not name were inactive. Compounds with a hit are over-represented: about 1.6% of the library has one in this group of screens.

Cc1nn(C(=O)CNC(=O)c2ccccc2)c(C)c1C	KCNQ2 enhance 8.9
Cc1nnc(SCC(=O)NCc2ccc(F)cc2)[nH]c1=O	none (no result: KCNQ2 enhance)
Cc1cc(C)c(S(=O)(=O)/N=C2\C=C(NS(=O)(=O)c3ccccc3)C(=O)c3ccccc32)c(C)c1	KCNQ2 inh -5.7
COc1ccc(Nc2nc(C(=O)NCc3ccco3)cs2)cc1	none (no result: KCNQ2 enhance)
Cc1ccccc1OCC(=O)Nn1c(COc2ccccc2)nc2ccccc2c1=O	none
O=C(Nc1cccc(-c2csc(Nc3cccc(C(F)(F)F)c3)n2)c1)c1ccccc1	none
CCCc1cc(=O)oc2c(CN3CCN(C)CC3)c(O)ccc12	none (no result: KCNQ2 enhance)
COc1ccc(S(=O)(=O)N2c3cc(C)ccc3OCC2C(C)(C)C)cc1 (centres undefined)	KCNQ2 inh -5.5
Cc1[nH]n(-c2ncc(-c3ccccc3)s2)c(=O)c1C(c1ccc(Cl)cc1)C(C#N)C#N (centres undefined)	KCNQ2 inh -7.2
COC(=O)c1cn(C(=O)c2cc(Br)ccc2Cl)c2ccccc12	KCNQ2 inh -6.1
CCOc1cc(CNCCCN2CCOCC2)cc(Br)c1OCc1ccccc1Cl	KCNQ2 inh -5.9
O=C(COC(=O)c1cccc([N+](=O)[O-])c1)c1ccc(OCc2ccccc2)cc1	none (no result: KCNQ2 enhance)
CN(C)CCCn1c(SCC(=O)N2c3ccccc3Sc3ccccc32)nc2ccccc2c1=O	KCNQ2 inh -6.4
Clc1cccc(-c2nnc(SC/C=C/c3ccccc3)n2Cc2ccco2)c1	KCNQ2 inh -8.28
CCC(CC)COC(=O)C1=C(C)NC(=O)NC1c1ccc(OC)cc1 (centres undefined)	none
O=C1NC2(Nc3ccccc31)C(=O)Nc1ccc(Br)cc12 (centres undefined)	KCNQ2 inh -6.2
Cc1ccc(NC(=O)Cc2ccsc2)cc1Cl	none
Cc1nnc(SCC(=O)N2CCC(Cc3ccccc3)CC2)n(N)c1=O	none
COc1ccccc1Oc1ccc(N/C=C/C(=O)c2ccc(C)o2)cc1	none (no result: KCNQ2 enhance)
Cc1cc(C)c(S(=O)(=O)N(C)CC(N)=O)c(C)c1	KCNQ2 inh -5.6
Cn1c(-c2ccccc2)cnc1NCc1ccc(-c2ccccc2)cc1	none (no result: KCNQ2 enhance)
COc1ccc(C(=O)NC2CC3CCCC(C2)N3Cc2ccccc2)c(OC)c1 (centres undefined)	none
COc1ccc(C(=O)C(c2ccccc2)N2CCOCC2)cc1 (centres undefined)	none
CCc1noc(C)c1C(=O)Nc1ccc(F)c(F)c1F	none (no result: KCNQ2 enhance)
Cc1ccc(S(=O)(=O)NN=C2C3CC4CC(C3)CC2C4)cc1	none
O=C(NCc1cccnc1)Nc1cccc(C(F)(F)F)c1	none
COc1ccccc1C(=O)NNC(=S)NC(=O)c1sc2ccccc2c1Cl	KCNQ2 enhance 16
Cc1nnc(SC(C)C(=O)Nc2sc3c(c2C#N)CCCC3)[nH]c1=O (centres undefined)	none (no result: KCNQ2 enhance)
COc1ccc(NC(=O)Cc2c(Sc3ccccc3)c3ccccc3n2C)cc1	KCNQ2 inh -6.26
O=[N+]([O-])c1ccc(C[n+]2cccc3c4ccccc4ccc32)cc1	none
O=C(CP(=O)(c1ccccc1)c1ccccc1)N/N=C/c1cc(Br)cc(Br)c1O	none
CC1CCN(C(=S)Nc2cccc(S(=O)(=O)N(C)C)c2)CC1	none
O=[N+]([O-])c1ccc(-c2nc(NCc3cccnc3)c3ccccc3n2)cc1	none (no result: KCNQ2 enhance)
C[C@@H]1CC=C[C@H]2[C@H]1C(=O)N(Cc1ccccc1)[C@H]2c1ccc2ccccc2c1Br	KCNQ2 inh -7.5
COc1ccc(NC(=S)N2CCC(C(O)(c3ccccc3)c3ccccc3)CC2)cc1	KCNQ2 enhance 6.7
CCOC(=O)c1cc2c(=O)c3cc(C)ccc3oc2nc1C	none
Cc1ccccc1OCc1nc2ccccc2c(=O)n1/N=C/c1cn[nH]c1-c1ccccc1	none (no result: KCNQ2 enhance)
NC(=NC(=O)c1ccc(Cl)cc1)N1N=CCC1c1ccccc1 (centres undefined)	none (no result: KCNQ2 enhance)
C=CCn1c(COc2ccccc2)nnc1SCC(=O)N/N=C/c1ccc(C)cc1	none (no result: KCNQ2 enhance)
CCOC(=O)c1ccc(N2C(=O)CC(C3CCCO3)C2=O)cc1 (centres undefined)	none (no result: KCNQ2 enhance)
Cc1nn(C(C)C(=O)O)c(=O)c2c1sc1ccccc12 (centres undefined)	none (no result: KCNQ2 enhance)
C(=N\Nc1nc(N2CCCCCC2)nc(N2CCCCCC2)n1)/c1ccccc1	KCNQ2 inh -5.8
Cc1c(C(=O)NN2CCCCC2)nn(-c2ccc(Cl)cc2Cl)c1-c1ccc(I)cc1	KCNQ2 inh -9.92
Cc1nc2ccc(NC(=O)c3cccc(S(=O)(=O)N(C)c4ccccc4)c3)cc2s1	none (no result: KCNQ2 enhance)
Cc1cc(C(=O)OC(C(=O)Nc2cccc(C(F)(F)F)c2)c2ccccc2)c(C)o1 (centres undefined)	KCNQ2 inh -5.8
Cc1ccccc1OCc1nc2ccccc2c(=O)n1/N=C/c1cccc([N+](=O)[O-])c1	KCNQ2 inh -6.2
CCOC(=O)CSc1cc(C)nc2ccc(OC)cc12	none (no result: KCNQ2 enhance)
Cc1csc(SCC(=O)NC(=O)C2CCCCC2)n1	none (no result: KCNQ2 enhance)
